Inconclusive results are not listed. Activity calls are given as the source filed them. The call rests on the fitted dose curve; in most records, active means well fitted curve in either direction with a large enough effect (not every such curve was filed as active); inconclusive means small, poorly fitted or top-dose-only effect, or another doubt; inactive means flat fitted curve, though single readings scatter.
On the % scale 0 is the no-effect control and ±100 the full control effect.

This test addresses Mitogen-activated protein kinase 10 (Mus musculus) (UniProt Q61831). The test is described as follows: JNK3 AlphaScreen Assay (AID 530).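 Further: kinase came from lysate of stimulated human HepG2 cells.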 Particulars: JNK3 lysate, c-Jun phosphorylation; series mostly up to 57.1 µM; activity change, negative = inhibition: at the top concentration. The text has this:
NIH Chemical Genomics Center [NCGC]
NIH Molecular Libraries Screening Centers Network [MLSCN]
The c-jun N-terminal kinase (JNK) family are serine/threonine protein kinases that phosphorylate c-jun, a component of the transcription factor […] (AP-1). JNK kinases are members of the mitogen-activated protein kinase family including the extracellular regulated kinases and p38 kinases. Three JNK genes (JNK 1, 2, and 3) have been identified in humans so far. JNK1 and JNK2 have a broad distribution and JNK3 is primarily found in neuronal tissues and cardiac myocytes.
JNK3 has been under consideration as a target for the treatment of neurodegenerative disorders. […] JNK pathway is also involved in pathological process in a mouse model of Parkinson's disease (Xia et al., 2001).
Given these potential tissue distributions and links to neuroprotection, JNK3 inhibitors should provide useful investigational tools to study the role of this kinase in several diseases including, arthritis, stroke, myocardial infarction, ischemic injury and Parkinson's disease.
A homogeneous AlphaScreen is developed to measure the activity of JNK3. AlphaScreen is a two bead-based proximity-dependent chemical energy transfer luminescent assay platform. The phosphorylation of a biotinylated c-jun substrate by JNK3 can be detected with an antibody raised against phosphorylated c-jun. This process brings streptavidin donor beads and Protein-A acceptor beads to within a proximity range of <200 nm, and subsequently lead a chemical luminescent reaction upon exciting donor beads with 680 nm laser excitation light. Inhibition of JNK3 activity by small molecules and subsequent decrease in the antibody binding to biotinylated c-jun could attenuate or abolish this chemical luminescent reaction.
Yang DD, Kuan CY, Whitmarsh AJ, Rincon M, Zheng TS, Davis RJ, Rakic P and Flavell RA (1997) Absence of excitotoxicity-induced apoptosis in the hippocampus of mice lacking the Jnk3 gene. Nature 389:865-870. [PMID: 9349820]
Herdegen T, Claret FX, Kallunki T, Martin-Villalba A, Winter C, Hunter T, and Karin M (1998) Lasting N-terminal phosphorylation of c-Jun and activation of c-Jun N-terminal kinases after neuronal injury. J.Neurosci. 18:5124-5135. [PMID: 9651196]
Xia XG, Harding T, Weller M, Bieneman A, Uney JB and Schulz JB (2001) Gene transfer of the JNK interacting protein-1 protects dopaminergic neurons in the MPTP model of Parkinson's disease. Proc.Natl.Acad.Sci.U.S.A. 98:10433-10438.
NCGC Assay Protocol Summary:
GST-cJun (1-79) (Stratagene, La Jolla CA, #205145) was biotnylated by PerkinElmer (PerkinElmer-BioSignalInc. Montreal, Canada) and was detectable by the streptavidin Donor beads. Anti-(phospho)cJun (Ser73) antibody was from UpState (Charlottesvilles, VA, #06-659). JNK3-containing lysates were generated from HepG2 cells and pre-activated by interleukin1-beta and tumor necrosis factor alpha. All reagents were stored at -20 C before using. Phosphorylated biotinylated-GST-cJun was recognized by Anti-(phospho)cJun (Ser73) antibody and this process brings acceptor and donor beads together. Therefore JNK3 phosphorylation of cJun can be measured by Alpha reading by EnVision (PerkinElmer, Boston, MA).
The composition of kinase buffer was (in mM) 20 tris- HCl (pH 7.6) 10 MgCl2, 1 DTT, and 0.1 Na3VO4 and 0.01% Tween-20. Beads were diluted in detection buffer containing (in mM) 20 tris-HCl (pH 7.7), 20 NaCl and 80 EDTA and 0.3% BSA. The assay was performed at room temperature. All compounds were screened as titrations from 0.6 nM to 46 uM final concentration. The assay was performed in 1536-well format (white solid bottom and untreated) as follows:
Sequence,Parameter,Value,Description
1,Reagent,3 uL,Biotin-GST-cJun, Anti-(phospho)cJun and pre-activated JNK3-containing lysates
2,Compound,23 nL,Final concentration was 0.6nM to 46uM
3,Time,15 minutes,Room Temperature
4,Reagent,1 uL,ATP final concentration 10uM
6,Reagent,0.5 uL,2ng/well bead mixture
[…]
On the technique in general: Bead proximity is the source of the signal in Alpha formats.
On to `COCCn1c(=O)c(-c2ccc(F)cc2)nc2cnc(Nc3cccc(OC)c3)nc21`, for which the “activity change, negative = inhibition” value is 9.37% (inactive).

Take `COc1ccc(Oc2ncc3nc(-c4cccc(C#N)c4)c(=O)n(Cc4cccc(OC)c4)c3n2)cc1`: the “activity change, negative = inhibition” value is -17.5% (inactive).

Take `CCNc1ncc2ncc(=O)n(Cc3cccc(OC)c3)c2n1`: the “activity change, negative = inhibition” value is -7.39% (inactive).

Take `COc1ccccc1-c1nccc(NCc2cccs2)n1`: the “activity change, negative = inhibition” value was -1.7% (inactive).

With `CC1(C)CC(N=C=O)CC(C)(CN=C=O)C1` (stereo not given), the “activity change, negative = inhibition” value was -4.36% (inactive).

As for `Nc1nc(N)c(-c2cccc(C(F)(F)F)c2)c(Cc2cccc(C(F)(F)F)c2)n1`, the activity change, negative = inhibition is 3.36% [at 11.4 µM] (inactive).

As for `O=c1cnc2cnc(Oc3ccccc3)nc2n1Cc1cccs1`, the “activity change, negative = inhibition” value was -2.75% (inactive).

As to `c1ccc2c(c1)c1cccc3ccc4cccc2c4c31`, the “activity change, negative = inhibition” value is 22.1% (inactive).

In the case of `O=c1c(-c2ccccc2)nc2cncnc2n1Cc1ccccc1`, the “activity change, negative = inhibition” value was -20.9% (inactive).

As to `COCC(=O)O`, the “activity change, negative = inhibition” value was -6.75% (inactive).

Turning to `O=c1c(CCc2ccccc2)nc2cncnc2n1Cc1ccccc1`, the “activity change, negative = inhibition” value was -19.1% (inactive).

As to `CC1=CC(C)(C)Nc2ccccc21`, the Potency entry was “inactive”.

As for `CC(=O)OC/C=C(\C)CCC=C(C)C`, the “activity change, negative = inhibition” value was -0.163% (inactive).

Take `CCC(O)OC(O)CC` (stereo not given): the Potency result is “inactive”.

`COc1cccc(Nc2ncc3ncc(=O)n(Cc4ccc(F)cc4)c3n2)c1`: the “activity change, negative = inhibition” value was -4.34% (inactive).

With `COc1cccc(-c2nc(NCCN3CCOCC3)c3ccccc3n2)c1`, the “activity change, negative = inhibition” value is -0.916% (inactive).

In the case of `CCNc1ncc2nc(-c3cccs3)c(=O)n(CCC#N)c2n1`, the “activity change, negative = inhibition” value is 23.2% (inactive).

As for `c1ccc2c(c1)[nH]c1ccccc12`, the “activity change, negative = inhibition” value is 13.2% (inactive).

For the molecule `COCCNc1ncnc2ccc(-c3ccccc3OC)cc12`, the “activity change, negative = inhibition” value is -4.4% (inactive).

`c1cn(-c2ncnc3ccc(-c4ccoc4)cc23)cn1`: the “activity change, negative = inhibition” value is -22.7% (inactive).

Take `NS(=O)(=O)c1ccc(N=Nc2c[nH]c(=O)c(O)c2)cc1`: the activity change, negative = inhibition is -17.1% [at 11.4 µM] (inactive).

Turning to `CCNc1ncc2nc(CCc3ccccc3)c(=O)n(C3CC3)c2n1`, the “activity change, negative = inhibition” value was 0.378% (inactive).

Consider `C=CCc1ccc(OC)c(OC)c1`, for which the “activity change, negative = inhibition” value is 4.5% (inactive).

Regarding `C=CCOC(=O)c1ccccc1C(=O)OCC=C`, the “activity change, negative = inhibition” value was 26.1% (inactive).

As to `C/C=C\c1ccc(OC)cc1`, the “activity change, negative = inhibition” value is -4.58% (inactive).

`COCCn1c(=O)c(-c2ccc(F)cc2)nc2cnc(Oc3ccccc3)nc21`: the “activity change, negative = inhibition” value is 0.978% (inactive).

As for `Cc1ncc(COP(=O)(O)O)c(C)c1O`, the activity change, negative = inhibition was 4.19% [at 11.4 µM] (inactive).

Take `CN1CCN(c2nc(-c3ccoc3)nc3ccccc23)CC1`: the “activity change, negative = inhibition” value was 1.01% (inactive).

Take `N#CCCn1c(=O)c(-c2cccc(C#N)c2)nc2cnc(Oc3cccc(Cl)c3)nc21`: the “activity change, negative = inhibition” value is -8.61% (inactive).

For the molecule `O=c1cnc2cnc(N3CCOCC3)nc2n1Cc1cccs1`, the “activity change, negative = inhibition” value is 3.42% (inactive).

Turning to `COc1cccc(Cn2c(=O)c(CCc3ccccc3)nc3cnc(N4CCN(C)CC4)nc32)c1`, the “activity change, negative = inhibition” value was -8.95% (inactive).

For `COC(=O)c1ccc(C)cc1`, the “activity change, negative = inhibition” value is 10.4% (inactive).

Consider `O=c1c(-c2ccccc2)nc2cnc(Oc3ccccc3)nc2n1C[C@H]1CCCO1`, for which the “activity change, negative = inhibition” value is 4.93% (inactive).

In the case of `COc1ccc2[nH]cc(CCNc3ncnc4ccc(-c5cccc(C#N)c5)cc34)c2c1`, the “activity change, negative = inhibition” value is -4.6% (inactive).

Take `Cc1ccccc1-c1ccc2ncnc(NCCN3CCOCC3)c2c1`: the “activity change, negative = inhibition” value was 1.64% (inactive).

With `C1OCOCO1`, the “activity change, negative = inhibition” value was 4.65% (inactive).

As for `COc1ccc2[nH]cc(CCNc3ncncc3-c3ccccc3C(F)(F)F)c2c1`, the “activity change, negative = inhibition” value was -12.2% (inactive).

Turning to `c1ccc(CNc2nc(-c3cccnc3)nc3ccccc23)cc1`, the “activity change, negative = inhibition” value is -5.55% (inactive).

As for `S=C1NC=NC2N=CNC12` (stereo not given), the “activity change, negative = inhibition” value is -2.69% (inactive).

For the molecule `COc1c2ccoc2cc2oc(=O)ccc12`, the Potency entry is “inactive”.

The record behind these values is PubChem BioAssay (NCATS).
